Screening results from PubChem BioAssay.
Tau fluor counter: Counterscreen qHTS for Inhibitors of Tau Fibril Formation, Fluorescence Polarization | tau K18 P301L Alexa594 fluorescence, heparin fibrillization | 0.93% of 280,000 active | AID 1463, 2008 | Potency, µM (highest dose often 57.7 µM), without a hit: top-dose activity change, negative = decrease; note: nearly all actives have a fitted effect of over 55% in size
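Human tau K18 P301L (15 uM unlabeled, 0.24 uM Alexa 594-labeled) in 100 mM sodium acetate pH 7 with 20 uM heparin, 6 hr at 37 C. ThT 30 uM added, 1 hr ambient; Alexa 594 FP and total fluorescence read at 555/632 nm.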
Tau fibril FP: qHTS for Inhibitors of Tau Fibril Formation, Fluorescence Polarization; 0.39% of 280,000 active; K18 P301L tau heparin fibrillization, Alexa594 FP, 6 h; Potency, µM (highest dose often 57.7 µM), for the others: at the highest dose activity, negative = inhibition, hits mostly inhibitors; Microtubule-associated protein tau (Homo sapiens), P10636; note: nearly all actives have a fitted effect of over 55% in size
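Compound effects on tau fibrillization are measured by Alexa 594 fluorescence polarization (ex 555, em 632 nm). K18 P301L tau is used at 15 uM with 0.24 uM labeled tracer, and 20 uM heparin induces aggregation over 6 hr at 37 C.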
Tau ThT inhib: qHTS for Inhibitors of Tau Fibril Formation, Thioflavin T Binding; Potency, µM (doses to about 57.4 µM), without a hit: top-dose activity, negative = inhibition, actives largely listed as inhibitors; AID 1460, 2008; Microtubule-associated protein tau (Homo sapiens), P10636; recombinant tau K18 P301L, heparin-induced fibrillization, ThT fluorescence; 2.1% of 270,000 active; note: nearly all actives have a fitted effect of over 55% in size
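ThT emission at 510 nm, taken 1 hr after adding 30 uM dye, quantifies aggregates formed when 20 uM heparin acts on human tau K18 P301L for 6 hr at 37 C.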
Gal4-VP16 FLuc: VP16 counterscreen qHTS for inhibitors of ROR gamma transcriptional activity; Drosophila S2 Gal4-VP16 UAS-luciferase, luminescence, 20 h; Potency, µM (highest dose often 53.6 µM), for the others: top-dose activity, negative = inhibition, actives largely listed as inhibitors; 3.5% of 310,000 active;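 note: Gal4-VP16 expression switched on by copper sulfate through the metallothionein promoter; nearly all actives have a fitted effect of over 50% in size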
RORg inh: qHTS for inhibitors of ROR gamma transcriptional activity | Nuclear receptor ROR-gamma (Mus musculus), P51450 | Drosophila S2 Gal4-RORgamma UAS-luciferase reporter, 20 h | Potency, µM (highest dose often 53.6 µM), for the others: top-dose activity change, negative = inhibition, actives largely listed as inhibitors | 5.4% of 310,000 active; note: nearly all actives have a fitted effect of over 60% in size
Target sequence (P51450 whole entry, looked up, the tested form may be a part): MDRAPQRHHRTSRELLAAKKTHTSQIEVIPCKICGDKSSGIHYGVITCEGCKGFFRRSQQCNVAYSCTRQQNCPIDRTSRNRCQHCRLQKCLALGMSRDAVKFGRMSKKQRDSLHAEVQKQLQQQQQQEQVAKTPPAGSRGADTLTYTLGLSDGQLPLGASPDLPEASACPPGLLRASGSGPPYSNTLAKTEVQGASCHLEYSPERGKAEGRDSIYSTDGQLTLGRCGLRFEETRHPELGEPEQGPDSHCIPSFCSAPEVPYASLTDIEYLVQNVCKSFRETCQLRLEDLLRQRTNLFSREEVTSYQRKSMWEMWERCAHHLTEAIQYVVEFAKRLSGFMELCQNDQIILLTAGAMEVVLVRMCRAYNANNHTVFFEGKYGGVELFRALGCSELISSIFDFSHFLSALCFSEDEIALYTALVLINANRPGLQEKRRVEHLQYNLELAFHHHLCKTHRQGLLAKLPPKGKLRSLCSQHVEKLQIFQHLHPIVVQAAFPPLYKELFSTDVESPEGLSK
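Using a luciferase readout, inhibitors were identified by reduced reporter activity in Drosophila cells coexpressing a copper-inducible Gal4–ROR gamma fusion and UAS-driven Photinus luciferase, incubated 20 hr after 700 uM copper sulfate.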
An asterisk follows results filed as active; u = inconclusive; x = no result given; [ ] = another dose, or the depositor's remark. Hits are enriched below; roughly 7.3% of the tested compounds scored in any of these assays. Calls come from the whole dose curve; as a rule, active = well fitted curve in the direction sought with a large enough effect; inconclusive = small, poorly fitted or top-dose-only effect, or another doubt; inactive = no such curve, though single readings can be large; an effect the other way counts as inactive or inconclusive. % is set by controls: 0 for no effect and ±100 for the full control effect; potency is the fitted concentration of half-maximal effect.

SMILES	Tau fluor counter	Tau fibril FP	Tau ThT inhib	Gal4-VP16 FLuc	RORg inh
O=C(Oc1c(Cl)cc(Cl)c2cccnc12)c1cccs1	-29.7%	-3.4%	u	1µM*	0.631µM*
COc1cc(CN2C(=S)NC(C)(C)CC2(C)O)cc(OC)c1 (configuration not stated)	-4.6%	3.3%	-4.8%	11.2µM*	3.55µM*
O=C(Cc1ccccc1)NCc1ccncc1	-9.6%	-7.2%[2.34 µM]	u	u	6.31µM*
C/C(=N\NC(=S)Nc1cc(S(=O)(=O)N2CCOCC2)ccc1Cl)c1ccc(N2CCOCC2)cc1	u	0.6%	u	11.2µM*	2.82µM*
COc1ccccc1N(C)S(=O)(=O)c1ccc(C(=O)N2CCCc3ccccc32)cc1	x	x	x	-18.1%	39.8%
CC1CN(c2ccc([N+](=O)[O-])c(NCCOc3ccc(Cl)cc3)c2)CC(C)N1 (configuration not stated)	x	x	x	17.8µM*	u
S=c1[nH]nc(-c2ccc(Br)cc2)n1Cc1ccccc1	-17.9%	7.3%	-13.7%	5.62µM*	2.24µM*
CN(CC(=O)NCc1ccc(F)cc1)CC(=O)Nc1ccc(Cl)c(C(F)(F)F)c1	x	x	x	u	3.6%
CCOc1ccccc1C(=O)N/N=C/c1cccc2cccnc12	-14.3%	-7.3%	u	u	5.01µM*
COc1ccc(/C=C2\SC(=S)N(C(Cc3ccccc3)C(=O)O)C2=O)cc1 (configuration not stated)	-7.2%	-11.4%	u	2.2%	38.6%
Cc1cc(C)c(-n2c(SCc3nc4ccccc4s3)n[nH]c2=O)c(C)c1	10.5%[0.0958 µM]	5.8%[0.0958 µM]	x	3.16µM*	u
C=CCC(C)(O)/C=C/c1ccccc1 (configuration not stated)	-2.9%	-3.1%	-0.9%	7.7%	3.4%
COc1ccc(-n2nc(C(=O)Nc3cc(C)ccn3)c3c4ccccc4n(C)c3c2=O)cc1	-10.8%	-3.0%	0.3%	x	x
COc1ccccc1NC(=O)NCCN1CCNC1=O	-2.0%	0.2%	-3.9%	3.1%	4.8%
CC(C)CC(NC(=O)c1ccc(Cl)cc1)C(=O)OCC(=O)c1ccc2c(c1)NC(=O)CO2 (configuration not stated)	-5.1%	-8.0%	-3.4%	7.08µM*	11.2µM*
CCOC(=O)CC1Sc2ccccc2NC1=S (configuration not stated)	u	-20.1%	u	u	3.55µM*
Cn1nc(C(C)(C)C)cc1C(=O)NCc1ccc2c(c1)OCO2	x	x	x	1µM*	-13.0%
COc1ccc2c(c1)-c1nc(/N=C/c3cccc(OC)c3O)sc1CC2	2.7%	-1.5%	6.4%	-16.3%	24.8%
COc1ccc(-c2nnc(Nc3ccc(OCC(N)=O)cc3)c3ccccc23)cc1	u	7.5%	6.6%	x	x
CS(=O)(=O)c1ccc(Cl)c(NC(=O)CCl)c1	-26.2%	-8.3%	u	-66.3%	14.1µM*
CCc1ccc(C(=O)Nc2cccc(-c3nn[nH]n3)c2)s1	x	x	x	-26.7%	-17.9%
Cc1ccc(S(=O)(=O)N2CCOCC2)cc1C(=O)NCC1CCCO1 (configuration not stated)	x	x	x	0.0%	-0.3%
O=C(O)CC(NC(=S)NCc1ccccc1)C(=O)O (configuration not stated)	-4.6%	-2.2%	u	11.2µM*	15.8µM*
C/C(=N\NC(=S)Nc1c(C)cccc1C)c1ccc(O)cc1	-22.9%	-8.9%	-14.2%	u	8.91µM*
COC(=O)c1ccc(C(NC(=O)OCc2ccccc2)/C(=C/[C@@H](C)C(=O)N[C@@H](CO)Cc2ccccc2)c2cccnc2)cc1 (some centres not stated)	u	4.3%	-15.5%	1.8%	28.0%
Cc1ccc(C(=O)Nc2ccc(N3CCCC3)cc2)c(C)c1	-26.0%	1.6%	14.1µM*	-4.6%	-4.7%
CN(C)CCCN(C(=O)CCS(=O)(=O)c1ccccc1)c1nc2cc3c(cc2s1)OCO3	x	x	x	15.8µM*	11.2µM*
C=CCNC(=S)N/N=C/c1ccccc1OCCOc1ccccc1	x	x	x	5.01µM*	2.51µM*
Cc1cccc(NC(=S)NC2CCCC2)c1	-0.1%	-6.2%	4.7%	-15.1%	21.7%
COc1ccc(C)cc1NS(=O)(=O)c1ccc(-c2cnc(C3CC3)o2)cc1	-27.6%	3.2%	-10.2%	17.8µM*	34.4%
